The values below come from PubChem BioAssay.

Assay [1] is described as follows: inhibitors of TNFa-induced NFkB p65 translocation, primary screen, imaging, HUVEC, MLSMR starter and 10KST1 sets (AID 438;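 active = inhibition above 20% together with a positive visual image hit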;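 also: compound added about 3h40 before a 20 min TNFalpha stimulation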;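 as to inhibition: signal is the nuclear over cytoplasmic p65 intensity ratio per well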). Particulars: HUVEC TNFa-induced p65 nuclear translocation; cell count: measured here: nuclei count (cytotoxicity indicator), at 2.08 µM; inhibition: at 2 µM, stronger effect = higher value, 0% TNFa-plus-vehicle, 100% no-TNFa wells.
Assay [2] can be described thus: reduction of polyQ htt aggregates in cells – imaging, exon1htt(103Q)mCFP cells, high-content imaging, primary screen (AID 483;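 active = visual image review flags a hit and inhibition of aggregation exceeds 20%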;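 also: compound exposure lasted 3 days before fixation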;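 as to nuclei count: percent of the per-plate median nuclei count of sample wells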). Particulars: exon1htt(103Q)mCFP cell line, aggregate imaging, at 2 µM; inhibition of aggregation: stronger effect = higher value; nuclei count: measured here: cell count, toxicity.
Assay [3] is described as follows: endothelial E-selectin expression blockers – imaging, HUVEC, immunofluorescence, MLSMR starter and 10KST1 sets, primary screen (AID 487;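 active = visually confirmed hit in the image check and inhibition above 20%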;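 as to inhibition: signal is fraction of cell area covered by stained E-selectin grains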;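 as to nuclei count: 100% = median nuclei count of all wells on the same plate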). As to conditions: HUVEC TNFalpha-induced E-selectin immunofluorescence imaging, at 2 µM; inhibition: stronger effect = higher value; nuclei count: measured here: cell number, toxicity.
In assay [4] the target is Voltage-gated potassium channel subunit beta-2 (Rattus norvegicus) (UniProt P62483). As to the kind of experiment: inhibitors of rat Kvbeta2 reductase activity – biochemical, NADPH fluorescence, primary screen (AID 622;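 active = fluorescence slope higher than the sample average by over 3 SD, cut at about -0.22 in these data, passing the limit was not always enough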;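 also: slope of raw intensity against log time taken from 70 to 1610 s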). Particulars: recombinant KvBeta, 4-cyanobenzaldehyde reduction, at 10 µM, stronger effect = higher value.
For assay [5] the target is unchanged. The assay is described as follows: enhancers of rat Kvbeta2 NADPH turnover – biochemical, NADPH fluorescence, primary screen (AID 623;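 active = NADPH fluorescence slope more negative than the mean of all samples by about 3 SD, 99.7% confidence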;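 also: fluorescence intensity change per second fitted from 20 to 320 s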). Particulars: Recombinant KvBeta, NADPH fluorescence decrease slope, 10 min; at 10 µM; stronger effect = lower value.
Assay [6] deals with Alpha-2C adrenergic receptor (Homo sapiens) (UniProt P18825). As to the kind of experiment: compounds altering alpha2C-coupled GIRK flux – cell-based, HEK293 alpha2C/GIRK1/2, thallium flux, primary screen (AID 624;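 active = fluorescence slope after compound addition differing from the mean of all screened samples at 99.7% confidence, in either direction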;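 also: slope of fluorescence ratio to pre-addition baseline per second over 15 to 24 s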). Particulars: thallium flux BTC fluorescence, at 10 µM, actives lie on both sides.
A short description of assay [7]: blockers of RIG-like receptor reporter activation – cell-based, Sendai virus stimulus, luciferase, 10K MLSCN set, TLR/RLR signaling modifier project, primary screen (AID 602276;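 active = inhibition at or above 50% at 10 µM; inactive = inhibition below 50%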;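 also: firefly luciferase from ISG56 promoter only with Renilla not read in this screen; 0% = Sendai virus plus DMSO and 100% = medium plus DMSO without virus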). As to conditions: HEK293 RL24 IRF3 luciferase reporter, at 10 µM, stronger effect = higher value.
Assay [8] is described as follows: TLR3 IRF3 reporter activation blockers – cell-based, poly I:C stimulus, luciferase, 10K MLSCN set, primary screen (AID 602277). As to conditions: HEK293-TLR3 RL24 IRF3 luciferase reporter, at 10 µM, stronger effect = higher value.

Activity calls are given as the source filed them.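 The calls were made as follows, unless noted: active = inhibition of the reporter signal at or above 50%; inactive = inhibition below 50%.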

Alpha-2C adrenergic receptor (Homo sapiens), sequence (P18825 whole entry, looked up): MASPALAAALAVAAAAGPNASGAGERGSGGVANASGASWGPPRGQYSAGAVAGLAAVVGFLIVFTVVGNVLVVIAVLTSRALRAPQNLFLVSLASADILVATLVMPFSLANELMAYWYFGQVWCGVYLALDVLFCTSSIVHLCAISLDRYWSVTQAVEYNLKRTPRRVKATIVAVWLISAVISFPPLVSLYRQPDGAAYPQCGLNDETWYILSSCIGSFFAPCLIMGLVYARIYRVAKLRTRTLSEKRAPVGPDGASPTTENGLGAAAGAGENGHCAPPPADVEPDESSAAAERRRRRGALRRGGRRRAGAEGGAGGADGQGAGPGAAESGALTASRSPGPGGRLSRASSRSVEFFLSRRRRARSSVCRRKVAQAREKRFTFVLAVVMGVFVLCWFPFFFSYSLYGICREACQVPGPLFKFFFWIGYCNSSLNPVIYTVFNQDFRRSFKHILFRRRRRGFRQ
Voltage-gated potassium channel subunit beta-2 (Rattus norvegicus), sequence (P62483 whole entry, looked up): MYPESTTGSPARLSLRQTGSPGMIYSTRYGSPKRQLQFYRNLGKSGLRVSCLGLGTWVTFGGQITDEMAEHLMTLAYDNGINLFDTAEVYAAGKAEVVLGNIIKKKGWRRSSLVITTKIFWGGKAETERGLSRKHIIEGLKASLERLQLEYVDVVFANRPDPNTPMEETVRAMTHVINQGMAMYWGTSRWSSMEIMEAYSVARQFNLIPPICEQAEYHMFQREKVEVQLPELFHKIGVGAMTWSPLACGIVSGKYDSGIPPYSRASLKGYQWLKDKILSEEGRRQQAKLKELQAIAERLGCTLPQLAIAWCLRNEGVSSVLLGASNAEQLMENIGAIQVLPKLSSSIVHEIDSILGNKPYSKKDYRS

Turning to `Nc1ncnc(Nc2ccccc2C(F)(F)F)n1`, the cell count in assay [1] was found to be 382. The inhibition was -3.3% (inactive) in assay [1], -8% (inactive) in assay [3], -28.4% (inactive) in assay [7] and -11.7% (inactive) in assay [8]. Further, the inhibition of aggregation in assay [2] was -11.5% (inactive). The nuclei count in assay [2] was 100%; in assay [3] it was 107%. The fluorescence slope in assay [4] is -0.487 (inactive). Also, the NADPH fluorescence slope in assay [5] is 4.7e-05 (inactive). Besides, in assay [6], the slope was 0.00593 (inactive).

As for `Cc1ccc(S(=O)(=O)N2CCC(C(=O)NCCN3CCCCCC3)CC2)cc1`, the cell count in assay [1] came to 768. Also, the inhibition in assay [1] is -9.5% (inactive); in assay [3], -87.4% (inactive); in assay [7], 11.2% (inactive); in assay [8] it was 32.9% (inactive). Also, the inhibition of aggregation in assay [2] was -2.1% (inactive). The nuclei count in assay [2] was 102%; in assay [3], 110%. The fluorescence slope in assay [4] is -0.456 (inactive). The NADPH fluorescence slope in assay [5] was -6.3e-05 (inactive). Besides, the slope in assay [6] was 0.00469 (inactive).

As to `Cc1ccc(C2Nc3ccccc3-c3nc4ccccc4n32)o1` (centres undefined), the cell count in assay [1] came out at 741. Further, the inhibition is 6.8% (inactive) in assay [1], -26.5% (inactive) in assay [3], -46.2% (inactive) in assay [7] and -110% (inactive) in assay [8]. In addition, the inhibition of aggregation in assay [2] was 3.8% (inactive). The nuclei count in assay [2] was 88.4%; in assay [3], 80.6%. Also, the fluorescence slope in assay [4] was -0.475 (inactive). In addition, in assay [5], the NADPH fluorescence slope is -2.2e-05 (inactive). Besides, the slope in assay [6] was 0.00364 (inactive).

Take `COc1ccc2nc(NC(=O)c3ccoc3C)sc2c1`: in assay [1], the cell count worked out at 362. Further, the inhibition is 1.4% (inactive) in assay [1], -75.7% (inactive) in assay [3], -30.4% (inactive) in assay [7] and -105% (inactive) in assay [8]. In addition, in assay [2], the inhibition of aggregation was -11.6% (inactive). In addition, the nuclei count in assay [2] was 106%; in assay [3], 118%. In assay [4], the fluorescence slope was -0.38 (inactive). For the same compound, the NADPH fluorescence slope in assay [5] is -2.2e-05 (inactive). Besides, in assay [6], the slope was 0.00322 (inactive).

As for `CCOC(=O)c1ccccc1NC(=O)CSc1nnc(COc2ccccc2C)n1C`, in assay [1], the cell count is 667. The inhibition is 14.9% (inactive) in assay [1], 45.4% (inactive) in assay [3], 16.9% (inactive) in assay [7] and 22.9% (inactive) in assay [8]. Moreover, in assay [2], the inhibition of aggregation was 11.9% (inactive). The nuclei count in assay [2] turned out to be 97.3%; in assay [3], 100%. Moreover, the fluorescence slope in assay [4] was -0.346 (inactive). In addition, the NADPH fluorescence slope in assay [5] is -4.2e-05 (inactive). For the same compound, in assay [6], the slope is 0.00577 (inactive).

`O=C(CN1CCCN(S(=O)(=O)c2ccc(F)cc2)CC1)Nc1ccccc1Br`: in assay [1], the cell count came to 220. Moreover, the inhibition in assay [1] is -1.3% (inactive); in assay [3], -17.3% (inactive); in assay [7] it was 3.65% (inactive); in assay [8], 9.12% (inactive). Moreover, in assay [2], the inhibition of aggregation was 2% (inactive). Moreover, the results for the nuclei count in assay [2] and in assay [3] were 108% and 118%, respectively. Further, the fluorescence slope in assay [4] is -0.504 (inactive). In addition, the NADPH fluorescence slope in assay [5] is 2.2e-05 (inactive). Further, in assay [6], the slope was 0.00558 (inactive).

For the compound `COc1cccc(C2C(C(N)=O)=C(C)Nc3nc(CCCO)nn32)c1OC` (centres undefined), the cell count in assay [1] worked out at 480. For the same compound, the inhibition in assay [1] is 5% (inactive); in assay [3] it was -24.5% (inactive); in assay [7], -11.2% (inactive); in assay [8], 7.06% (inactive). In addition, in assay [2], the inhibition of aggregation was 11.5% (inactive). In addition, the nuclei count in assay [2] was 102%; in assay [3] it was 94.1%. For the same compound, the fluorescence slope in assay [4] is -0.455 (inactive). In addition, the NADPH fluorescence slope in assay [5] was -2.8e-05 (inactive). Further, the slope in assay [6] is 0.00572 (inactive).

Consider `O=c1c2cc(N3CCOCC3)ccc2[nH]c(=S)n1CCCN1CCCCC1`, for which the cell count in assay [1] came to 522. Besides, the inhibition is 6.2% (inactive) in assay [1], -2.6% (inactive) in assay [3], -10.1% (inactive) in assay [7] and 23.3% (inactive) in assay [8]. The inhibition of aggregation in assay [2] is -8.5% (inactive). The nuclei count is 121% in assay [2] and 106% in assay [3]. For the same compound, the fluorescence slope in assay [4] was -0.0837 (active). For the same compound, the NADPH fluorescence slope in assay [5] was 8.7e-06 (inactive). The slope in assay [6] is 0.00508 (inactive).

Turning to `Cc1ccc(C)c(N2CCN(C(=O)CCCn3c(=S)[nH]c4cc5c(cc4c3=O)OCO5)CC2)c1`, the cell count in assay [1] came out at 494. The inhibition in assay [1] is 2.5% (inactive); in assay [3] it was -37.7% (inactive); in assay [7], 0.122% (inactive); in assay [8] it was 17.7% (inactive). The inhibition of aggregation in assay [2] was -3.8% (inactive). Also, the nuclei count was 109% in assay [2] and 114% in assay [3]. The fluorescence slope in assay [4] is -0.433 (inactive). In assay [5], the NADPH fluorescence slope is 1.2e-05 (inactive). Besides, the slope in assay [6] was 0.00641 (inactive).

Take `Cc1c(C(=O)N2CCOCC2)oc2ccc(S(=O)(=O)N3CCCC3)cc12`: in assay [1], the cell count stood at 729. The inhibition in assay [1] was -14.1% (inactive); in assay [3], -31.7% (inactive); in assay [7], -1.69% (inactive); in assay [8], 2.47% (inactive). The inhibition of aggregation in assay [2] is 4.5% (inactive). The nuclei count in assay [2] is 106%; in assay [3], 105%. Also, in assay [4], the fluorescence slope was -0.518 (inactive). In addition, the NADPH fluorescence slope in assay [5] was -7.1e-05 (inactive). Further, the slope in assay [6] is 0.00624 (inactive).

As for `CC1Cc2ccccc2N1C(=O)C12CCC(C)(C(=O)C1)C2(C)C` (centres undefined), the cell count in assay [1] is 387. Further, the inhibition in assay [1] was -1.6% (inactive); in assay [3] it was -141% (inactive); in assay [7] it was -4.72% (inactive); in assay [8], 1.25% (inactive). The inhibition of aggregation in assay [2] is -6.9% (inactive). Also, the nuclei count in assay [2] worked out at 99.5%; in assay [3], 116%. Further, the fluorescence slope in assay [4] is -0.544 (inactive). Moreover, in assay [5], the NADPH fluorescence slope was -7.5e-05 (inactive). For the same compound, the slope in assay [6] was 0.00468 (inactive).

`c1ccc(Cn2ncc3c2ncn2c(-c4ccncc4)nnc32)cc1`: in assay [1], the cell count is 430. For the same compound, the inhibition is -10.4% (inactive) in assay [1], -36% (inactive) in assay [3], -13.1% (inactive) in assay [7] and -7.97% (inactive) in assay [8]. For the same compound, the inhibition of aggregation in assay [2] was -7.2% (inactive). Also, the nuclei count in assay [2] is 117%; in assay [3], 98.3%. For the same compound, in assay [4], the fluorescence slope is -0.517 (inactive). Besides, the NADPH fluorescence slope in assay [5] is -1.5e-05 (inactive). Besides, the slope in assay [6] was 0.00557 (inactive).

As for `CC(=O)Nc1ccc(S(=O)(=O)NCc2csc(-c3cccnc3)n2)cc1`, in assay [1], the cell count turned out to be 356. The inhibition was -10.2% (inactive) in assay [1], -19.2% (inactive) in assay [3], 9.95% (inactive) in assay [7] and 22.2% (inactive) in assay [8]. Also, in assay [2], the inhibition of aggregation is -11.8% (inactive). Moreover, the nuclei count worked out at 108% in assay [2] and 101% in assay [3]. The fluorescence slope in assay [4] is -0.511 (inactive). Moreover, the NADPH fluorescence slope in assay [5] is -3.4e-05 (inactive). In addition, in assay [6], the slope was 0.00545 (inactive).

Turning to `Cc1nc2sc(C(c3cccs3)N3CCC(C(N)=O)CC3)c(O)n2n1` (centres undefined), the cell count in assay [1] worked out at 625. Besides, the inhibition in assay [1] was -3.9% (inactive); in assay [3], -47.4% (inactive); in assay [7], 14.6% (inactive); in assay [8], 32.7% (inactive). Moreover, the inhibition of aggregation in assay [2] was -7.5% (inactive). Also, the figures for the nuclei count in assay [2] and in assay [3] were 105% and 120%, respectively. Moreover, in assay [4], the fluorescence slope is -0.565 (inactive). In addition, the NADPH fluorescence slope in assay [5] is -4.6e-05 (inactive). For the same compound, the slope in assay [6] is 0.00644 (inactive).
